According to PubChem BioAssay (NCI):
The panel holds about 83,000 compounds, 20% with a hit somewhere; the sample as a whole holds those more often.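 Step 1: grow cells in 96-well plates. Step 2: add test compound at a single concentration. Step 3: incubate 48 h. Step 4: record percent growth.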 A number with no mark means an inactive call. The source made the active and inactive calls. The calls were made as follows: active = growth percent below 10; inactive = the rest.

Experiments:
Test in all cases: NCI-60 one-dose screen, 48 h (100 = growth as untreated, 0 = no growth, -100 = all killed)
SR leukemia = conditions: 10 µM unless noted
RPMI-8226 leukemia = conditions: 10 µM unless noted
OVCAR-8 ovarian = conditions: 10 µM unless noted
OVCAR-5 ovarian = conditions: 10 µM unless noted
OVCAR-4 ovarian = conditions: 10 µM unless noted
SK-OV-3 ovarian = conditions: 10 µM unless noted
IGROV1 ovarian = conditions: 10 µM unless noted
HS 578T breast = conditions: 10 µM
NCI/ADR-RES ovarian = conditions: 10 µM unless noted
T-47D breast = conditions: 10 µM unless noted
BT-549 breast = conditions: 10 µM unless noted
MDA-MB-435 melanoma = conditions: 10 µM unless noted
SW-620 colon = conditions: 10 µM unless noted
MCF7 breast = conditions: 10 µM unless noted
HCT-116 colon = conditions: 10 µM unless noted
HCC-2998 colon = conditions: 10 µM unless noted
KM12 colon = conditions: 10 µM unless noted
OVCAR-3 ovarian = conditions: 10 µM unless noted

| Compound | growth (SR leukemia) | growth (RPMI-8226 leukemia) | growth (OVCAR-8 ovarian) | growth (OVCAR-5 ovarian) | growth (OVCAR-4 ovarian) | growth (SK-OV-3 ovarian) [%] | growth (IGROV1 ovarian) | growth (HS 578T breast) | growth (NCI/ADR-RES ovarian) | growth (T-47D breast) | growth (BT-549 breast) | growth (MDA-MB-435 melanoma) | growth (SW-620 colon) | growth (MCF7 breast) | growth (HCT-116 colon) | growth (HCC-2998 colon) | growth (KM12 colon) | growth (OVCAR-3 ovarian) |
| --- | --- | --- | --- | --- | --- | --- | --- | --- | --- | --- | --- | --- | --- | --- | --- | --- | --- | --- |
| CCCCCCCCCCC(C(O)c1ccccc1)N1CCCCC1 (centres undefined) | 0.484% (active) | -50.3% (active) | 62.8% | 47.4% | 41% | 36.1 | 2.8% (active) | 18.3% | 49.8% | -33.7% (active) | 79.7% | -54.3% (active) | -30.8% (active) | -65.4% (active) | 14.7% | 49.1% | 8.17% (active) | – |
| COc1cc(C2Nc3ccccc3S2)cc(CN2CCOCC2)c1O (centres undefined) | 49% | 81.1% | 88.9% | 122% | 87.5% | 83.3 | – | 72.2% | 34.2% | 88.4% | 84.9% | 0.594% (active) | 50.7% | 50.6% | 53.2% | 86.4% | 55.4% | 52% |
| CC1=C(O)C(=O)C(c2c(C)cc(C)c(Br)c2C)=C(O)C1=O | 48.9% | 36.7% | 68.4% | 70.1% | 45.6% | 88.3 | – | 76.4% | 73.4% | 83.3% | 73.1% | 73.2% | 85.5% | 56.5% | 54.4% | 63% | 67.7% | 54.2% |
| O=C1OCC2=C1C(c1ccc(Cl)c(Cl)c1)c1cc3c(cc1N2CCO)CCC3 (centres undefined) | 33.7% | 22% | 23.5% | 35.3% | 50% | 38.6 | – | 5.2% (active) | 4.51% (active) | 63.3% | 44.8% | -38.6% (active) | 24.5% | 20.4% | 18.3% | – | 9.04% (active) | -42% (active) |
| COc1ccc(/C=C2\Cc3c(Br)cccc3C2=O)c(OC)c1 | 52.2% | 60.9% | 80.8% | 85.3% | 72.1% | 80.8 | – | 80.5% | 50.1% | 77.3% | 69.6% | 7.83% (active) | 43.2% | 55.6% | 15% | 84.1% | 46.8% | 67.2% |
| CCc1ccc(Nc2cc(C)c3ccc(O)cc3n2)cc1 | 43.9% | 29.9% | 80% | 83.7% | 75.7% | 90.1 | – | 87.6% | – | 55.3% | 88.3% | 28.5% | 78.5% | 63.9% | 56.8% | -59.8% (active) | 53.9% | 81% |
| CC1(C)C(N(O)C(=O)Nc2ccc(Cl)cc2)N(c2ccc(Cl)cc2)C(=O)N1CC(=O)N/N=C/C=C/c1ccc([N+](=O)[O-])o1 (centres undefined) | -13.1% (active) | -23.7% (active) | 3.32% (active) | 6.4% (active) | 14.9% | 57.8 | – | -11.4% (active) | 95% | 34.3% | -19.1% (active) | -15.3% (active) | -15.7% (active) | 7.37% (active) | -98.1% (active) | -90.6% (active) | 23.1% | -26.8% (active) |
| CN(C)c1ccc(Nc2c3ccccc3nc3ccccc23)cc1 | -8.36% (active) | 17.2% | 23.5% | 43.7% | 1.57% (active) | 22 | – | 25.2% | 12.5% | 11.1% | 44.5% | 19.4% | 13.6% | 5.1% (active) | 5.58% (active) | 0.72% (active) | 18% | -11.7% (active) |
| CCOC(=O)NNc1cccc(Cl)c1 | 102% | 98.8% | 106% | 88.3% | 106% | 105 | 94.9% | 104% | 99.3% | 119% | – | 107% | 102% | 105% | 111% | 99.9% | 116% | – |
| CCN(C(=O)Nc1cccc2ccccc12)c1ccccc1 | 90.2% | 103% | 74.3% | 91.6% | 99.9% | 96.2 | – | 111% | 102% | 88.1% | 108% | 105% | 107% | 97.8% | 106% | 103% | 108% | 108% |
| COC1=CC(c2ccc[nH]2)=N/C1=C\c1[nH]c(C)c(C(=O)CCCCCCCCC(=O)O[C@H]2CC[C@H]3C4CCc5cc(O)ccc5C4CC[C@]23C)c1C (some centres undefined) | -14.6% (active) | 33.2% | 12.2% | 52.1% | 49.7% | 49.2 | – | 10.7% | 68.3% | 29.8% | 38.3% | 14.3% | 6.58% (active) | 24.1% | 7.77% (active) | 26.2% | 17.5% | 13.7% |
| Cc1nn(-c2ccc(Cl)cc2)c(=O)n1CCN1CCOCC1 | 95.3% | 83.1% | 116% | 92.4% | 93.4% | 42.8 | – | 42.7% | 75.9% | 78.3% | 61.5% | 84.9% | – | 73.4% | 29.5% | 91.3% | 81.3% | 79.2% |
| c1ccc2c(Cc3csc4ccccc34)csc2c1 | 50% | 94.8% | 101% | 101% | 88.3% | 77.7 | – | 104% | 81.9% | 78.9% | 92.2% | -9.16% (active) | 62.6% | 68.4% | 78% | 85.3% | 75.8% | 92.5% |
| COc1cc(C2CC(c3ccc(Cl)cc3)=NN2C=O)ccc1OS(=O)(=O)c1ccc(C)cc1 (centres undefined) | 99.8% | 82.4% | 90.3% | 87.2% | 112% | 96.3 | – | 86.8% | – | 77% | 83.2% | – | 87.2% | 78.9% | 81.1% | 104% | 93.4% | 102% |
| Clc1cn2cc(-c3ccc(Cl)c(Cl)c3Cl)nc2s1 | 75.5% | 108% | 99.5% | 87.8% | 100% | 103 | – | 104% | 110% | 71.8% | 129% | 88.1% | 111% | 87.8% | 96.9% | 106% | 111% | 101% |
